From article PMC7862700, “An all-to-all approach to the identification of sequence-specific readers for epigenetic DNA modifications on cytosine” come the findings set out here.

Assay in all cases: DAPPL (digital affinity profiling via proximity ligation, sequencing); 10 mM Tris-HCl pH 7.5, 50 mM NaCl, 1 mM DTT, 4% glycerol, room temperature, 30 min; GST-TFs on glutathione beads, 16-mer random dsDNA library, 0.1% formaldehyde crosslink after washing; high values mean tight binding
Conditions in all cases: protein: recombinant; tags: N-terminal GST; dsDNA, one strand shown

Assay [1] deals with T1, FLI1 (Homo sapiens, UniProt Q01543 1-452).
T1 sequence: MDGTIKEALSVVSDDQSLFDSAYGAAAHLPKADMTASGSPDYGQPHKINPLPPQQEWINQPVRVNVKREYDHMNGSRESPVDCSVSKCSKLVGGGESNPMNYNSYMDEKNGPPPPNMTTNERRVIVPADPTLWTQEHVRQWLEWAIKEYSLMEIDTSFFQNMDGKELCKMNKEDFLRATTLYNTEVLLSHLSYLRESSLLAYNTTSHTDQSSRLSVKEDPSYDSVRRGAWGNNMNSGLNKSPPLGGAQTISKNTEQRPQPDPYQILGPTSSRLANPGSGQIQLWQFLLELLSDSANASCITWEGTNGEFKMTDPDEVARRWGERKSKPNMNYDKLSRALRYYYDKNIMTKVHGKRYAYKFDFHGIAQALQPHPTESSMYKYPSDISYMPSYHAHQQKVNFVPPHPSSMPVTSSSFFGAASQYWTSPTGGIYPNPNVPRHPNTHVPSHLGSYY
A digest of the protocol:
(§1)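 A tag-only sample was pooled with DNA-barcoded human transcription factors that had been expressed in yeast as GST fusions and captured on glutathione beads. The pools were incubated for 30 min at room temperature with 200 nmole of a random double-stranded 16-mer DNA library in Tris/NaCl/DTT/glycerol buffer, then washed, crosslinked with 0.1% formaldehyde, proximity-ligated (BsaI/T4 ligase, 1 h, 37 °C), PCR-amplified and sequenced on an Illumina NextSeq500. Binding signal is each hexamer's read frequency for a factor divided by its frequency for the tag-only sample.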

The target of assay [2] is T2, ELK1 (Homo sapiens, UniProt P19419 1-428).
T2 sequence: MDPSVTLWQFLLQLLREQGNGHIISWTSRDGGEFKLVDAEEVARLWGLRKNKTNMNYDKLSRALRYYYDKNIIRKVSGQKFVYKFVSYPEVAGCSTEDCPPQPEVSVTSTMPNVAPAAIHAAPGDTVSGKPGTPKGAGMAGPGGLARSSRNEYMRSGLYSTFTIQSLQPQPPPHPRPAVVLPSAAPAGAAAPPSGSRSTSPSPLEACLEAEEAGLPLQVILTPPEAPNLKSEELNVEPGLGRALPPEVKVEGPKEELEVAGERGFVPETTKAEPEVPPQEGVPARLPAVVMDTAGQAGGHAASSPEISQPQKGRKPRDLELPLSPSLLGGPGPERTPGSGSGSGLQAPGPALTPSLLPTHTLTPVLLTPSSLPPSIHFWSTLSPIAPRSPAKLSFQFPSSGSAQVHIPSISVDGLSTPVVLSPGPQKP
The gist of the method: as §1

Assay [3] has as its target T3, GABPA (Homo sapiens, UniProt Q06546 1-454).
T3 sequence: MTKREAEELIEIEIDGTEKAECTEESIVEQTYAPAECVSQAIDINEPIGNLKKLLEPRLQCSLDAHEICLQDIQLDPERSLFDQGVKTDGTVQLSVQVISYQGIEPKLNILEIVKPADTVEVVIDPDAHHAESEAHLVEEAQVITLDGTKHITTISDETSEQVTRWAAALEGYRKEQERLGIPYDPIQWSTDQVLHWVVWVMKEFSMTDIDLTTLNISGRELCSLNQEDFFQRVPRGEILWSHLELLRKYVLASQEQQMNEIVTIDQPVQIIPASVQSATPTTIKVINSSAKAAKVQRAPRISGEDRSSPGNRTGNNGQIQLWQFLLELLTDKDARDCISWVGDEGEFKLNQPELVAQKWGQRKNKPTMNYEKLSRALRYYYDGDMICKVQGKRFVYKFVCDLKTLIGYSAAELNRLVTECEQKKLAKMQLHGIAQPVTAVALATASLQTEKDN
A digest of the protocol: as §1

Assay [4] has as its target T4, ERG (Homo sapiens, UniProt P11308 1-479).
T4 sequence: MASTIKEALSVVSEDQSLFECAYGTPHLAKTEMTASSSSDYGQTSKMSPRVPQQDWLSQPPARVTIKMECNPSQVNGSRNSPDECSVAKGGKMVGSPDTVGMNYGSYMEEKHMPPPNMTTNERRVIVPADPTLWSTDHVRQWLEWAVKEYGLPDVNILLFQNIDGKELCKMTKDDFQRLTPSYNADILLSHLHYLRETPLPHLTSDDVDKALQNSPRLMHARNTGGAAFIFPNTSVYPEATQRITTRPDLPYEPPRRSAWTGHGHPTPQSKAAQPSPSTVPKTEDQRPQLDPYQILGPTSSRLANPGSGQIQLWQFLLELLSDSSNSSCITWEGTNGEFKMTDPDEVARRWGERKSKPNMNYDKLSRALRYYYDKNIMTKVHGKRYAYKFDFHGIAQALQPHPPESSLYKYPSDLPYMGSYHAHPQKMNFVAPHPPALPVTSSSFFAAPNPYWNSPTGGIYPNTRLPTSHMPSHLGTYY
A digest of the protocol:
as §1

In assay [5] the target is ELF1 (Homo sapiens, UniProt P32519 1-619). A digest of the protocol:
as §1

Assay [6] has as its target T5, EHF (Homo sapiens, UniProt Q9NZC4 1-300).
T5 sequence: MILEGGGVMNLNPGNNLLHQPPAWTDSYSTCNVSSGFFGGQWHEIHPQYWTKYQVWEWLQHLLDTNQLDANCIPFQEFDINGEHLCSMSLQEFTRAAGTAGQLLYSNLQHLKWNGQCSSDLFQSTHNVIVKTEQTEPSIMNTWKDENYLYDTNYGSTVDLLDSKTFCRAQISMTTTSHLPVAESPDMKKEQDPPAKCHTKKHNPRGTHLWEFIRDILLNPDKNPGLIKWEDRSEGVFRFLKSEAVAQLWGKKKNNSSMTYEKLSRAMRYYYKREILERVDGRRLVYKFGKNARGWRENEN
The gist of the method:
as §1

The target of assay [7] is SPI1 (Homo sapiens, UniProt P17947 1-270). A digest of the protocol: as §1
Assay [8] concerns the target SPIB (Homo sapiens, UniProt Q01892 1-262). The gist of the method: as §1
For assay [9], the target named is T6, ELK3 (Homo sapiens, UniProt P41970 1-407).
T6 sequence: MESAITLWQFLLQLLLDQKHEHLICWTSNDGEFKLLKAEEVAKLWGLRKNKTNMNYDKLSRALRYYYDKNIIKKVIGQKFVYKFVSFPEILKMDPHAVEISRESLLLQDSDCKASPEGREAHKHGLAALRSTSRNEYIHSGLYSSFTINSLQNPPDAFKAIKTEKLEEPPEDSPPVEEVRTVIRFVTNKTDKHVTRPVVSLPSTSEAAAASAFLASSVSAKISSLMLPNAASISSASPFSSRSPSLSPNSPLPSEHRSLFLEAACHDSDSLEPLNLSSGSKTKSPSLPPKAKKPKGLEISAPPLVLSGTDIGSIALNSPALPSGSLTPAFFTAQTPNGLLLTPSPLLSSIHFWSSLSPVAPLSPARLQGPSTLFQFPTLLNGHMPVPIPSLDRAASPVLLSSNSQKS
The gist of the method: as §1

The target of assay [10] is T7, FEV (Homo sapiens, UniProt Q99581 1-238).
T7 sequence: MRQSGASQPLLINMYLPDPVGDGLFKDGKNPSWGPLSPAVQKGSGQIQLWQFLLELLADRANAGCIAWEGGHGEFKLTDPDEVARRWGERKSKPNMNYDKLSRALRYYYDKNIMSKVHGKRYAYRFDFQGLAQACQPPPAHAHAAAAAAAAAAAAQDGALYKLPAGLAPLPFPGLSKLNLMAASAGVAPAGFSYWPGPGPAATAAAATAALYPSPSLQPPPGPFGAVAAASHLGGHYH
A digest of the protocol:
as §1

The target in assay [11] is ETV5 (Homo sapiens, UniProt P41161 1-510). A digest of the protocol: as §1
ETV5, sequence (P41161 whole entry): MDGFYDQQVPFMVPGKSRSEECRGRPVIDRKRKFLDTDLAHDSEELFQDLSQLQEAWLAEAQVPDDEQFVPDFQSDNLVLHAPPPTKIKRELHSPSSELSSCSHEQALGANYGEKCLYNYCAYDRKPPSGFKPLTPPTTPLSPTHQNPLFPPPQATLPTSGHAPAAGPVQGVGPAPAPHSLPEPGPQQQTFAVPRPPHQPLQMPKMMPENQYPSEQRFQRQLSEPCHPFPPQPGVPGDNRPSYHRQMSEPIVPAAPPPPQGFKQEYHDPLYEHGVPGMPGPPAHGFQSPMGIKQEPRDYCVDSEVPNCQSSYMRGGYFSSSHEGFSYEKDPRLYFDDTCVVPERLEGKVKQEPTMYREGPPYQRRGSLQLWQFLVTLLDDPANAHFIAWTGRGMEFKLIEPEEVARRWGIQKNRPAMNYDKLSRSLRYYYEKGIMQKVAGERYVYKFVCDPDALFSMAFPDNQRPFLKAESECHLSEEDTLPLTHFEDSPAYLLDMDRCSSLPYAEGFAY
The target in assay [12] is T8, SPIC (Homo sapiens, UniProt Q8N5J4 1-248).
T8 sequence: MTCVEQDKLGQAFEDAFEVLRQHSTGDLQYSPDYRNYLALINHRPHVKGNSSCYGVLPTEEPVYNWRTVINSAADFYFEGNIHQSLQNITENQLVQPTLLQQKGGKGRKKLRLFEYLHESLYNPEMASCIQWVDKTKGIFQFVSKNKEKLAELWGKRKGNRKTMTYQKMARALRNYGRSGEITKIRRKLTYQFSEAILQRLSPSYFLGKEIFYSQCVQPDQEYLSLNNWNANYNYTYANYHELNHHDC
The gist of the method: as §1

In assay [13] the target is ELF4 (Homo sapiens, UniProt Q99607 1-663). A digest of the protocol:
as §1

The target of assay [14] is T9, ELK4 (Homo sapiens, UniProt P28324-2 1-405).
T9 sequence: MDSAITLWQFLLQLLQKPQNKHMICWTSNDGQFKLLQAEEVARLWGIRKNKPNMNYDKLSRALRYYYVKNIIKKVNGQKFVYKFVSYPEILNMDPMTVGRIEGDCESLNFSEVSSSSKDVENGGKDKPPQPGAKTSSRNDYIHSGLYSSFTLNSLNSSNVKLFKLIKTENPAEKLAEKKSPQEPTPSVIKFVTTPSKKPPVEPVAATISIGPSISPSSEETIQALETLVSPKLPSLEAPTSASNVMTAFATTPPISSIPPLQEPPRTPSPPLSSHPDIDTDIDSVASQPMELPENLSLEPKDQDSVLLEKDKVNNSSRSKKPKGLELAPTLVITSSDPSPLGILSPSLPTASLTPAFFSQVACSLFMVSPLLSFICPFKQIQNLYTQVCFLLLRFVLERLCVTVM
The gist of the method:
as §1

For assay [15], the target named is T10, ETV2 (Homo sapiens, UniProt O00321 1-342).
T10 sequence: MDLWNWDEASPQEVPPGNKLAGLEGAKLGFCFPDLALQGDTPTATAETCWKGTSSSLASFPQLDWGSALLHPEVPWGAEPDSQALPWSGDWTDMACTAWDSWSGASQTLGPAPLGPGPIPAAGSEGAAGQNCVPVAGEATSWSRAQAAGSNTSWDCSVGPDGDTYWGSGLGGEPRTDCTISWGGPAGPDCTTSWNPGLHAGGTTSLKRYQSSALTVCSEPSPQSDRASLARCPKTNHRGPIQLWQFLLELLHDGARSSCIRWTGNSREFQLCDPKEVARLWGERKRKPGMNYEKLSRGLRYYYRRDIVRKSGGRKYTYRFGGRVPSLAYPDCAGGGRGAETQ
The gist of the method:
as §1

Assay [16] concerns the target T11, ELF3 (Homo sapiens, UniProt P78545 1-371).
T11 sequence: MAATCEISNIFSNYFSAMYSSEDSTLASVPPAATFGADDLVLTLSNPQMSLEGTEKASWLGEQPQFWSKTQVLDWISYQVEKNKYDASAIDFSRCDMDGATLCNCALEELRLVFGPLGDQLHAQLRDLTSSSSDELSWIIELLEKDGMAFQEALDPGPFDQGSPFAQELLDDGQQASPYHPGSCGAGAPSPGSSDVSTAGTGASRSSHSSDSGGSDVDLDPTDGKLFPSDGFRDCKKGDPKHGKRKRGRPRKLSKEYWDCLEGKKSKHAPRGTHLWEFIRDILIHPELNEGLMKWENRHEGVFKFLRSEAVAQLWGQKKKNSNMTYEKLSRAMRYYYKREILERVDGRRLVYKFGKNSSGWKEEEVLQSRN
A digest of the protocol: as §1

The target of assay [17] is ETV1 (Homo sapiens, UniProt P50549 1-477). The gist of the method: as §1
ETV1, sequence (P50549 whole entry): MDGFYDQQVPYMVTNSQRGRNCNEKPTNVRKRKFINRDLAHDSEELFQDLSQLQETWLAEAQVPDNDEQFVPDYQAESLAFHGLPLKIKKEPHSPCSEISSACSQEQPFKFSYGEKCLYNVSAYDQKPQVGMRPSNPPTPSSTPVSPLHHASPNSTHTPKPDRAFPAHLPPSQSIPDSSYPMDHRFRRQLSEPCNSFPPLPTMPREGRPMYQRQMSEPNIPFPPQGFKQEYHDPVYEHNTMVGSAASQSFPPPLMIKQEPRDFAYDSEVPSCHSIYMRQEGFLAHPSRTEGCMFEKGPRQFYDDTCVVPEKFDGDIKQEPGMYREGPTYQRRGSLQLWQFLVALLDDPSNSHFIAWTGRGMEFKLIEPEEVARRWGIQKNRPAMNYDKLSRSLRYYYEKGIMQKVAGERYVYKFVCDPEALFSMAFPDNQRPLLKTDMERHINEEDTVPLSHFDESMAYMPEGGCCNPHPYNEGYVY

ELF4, sequence (Q99607 whole entry): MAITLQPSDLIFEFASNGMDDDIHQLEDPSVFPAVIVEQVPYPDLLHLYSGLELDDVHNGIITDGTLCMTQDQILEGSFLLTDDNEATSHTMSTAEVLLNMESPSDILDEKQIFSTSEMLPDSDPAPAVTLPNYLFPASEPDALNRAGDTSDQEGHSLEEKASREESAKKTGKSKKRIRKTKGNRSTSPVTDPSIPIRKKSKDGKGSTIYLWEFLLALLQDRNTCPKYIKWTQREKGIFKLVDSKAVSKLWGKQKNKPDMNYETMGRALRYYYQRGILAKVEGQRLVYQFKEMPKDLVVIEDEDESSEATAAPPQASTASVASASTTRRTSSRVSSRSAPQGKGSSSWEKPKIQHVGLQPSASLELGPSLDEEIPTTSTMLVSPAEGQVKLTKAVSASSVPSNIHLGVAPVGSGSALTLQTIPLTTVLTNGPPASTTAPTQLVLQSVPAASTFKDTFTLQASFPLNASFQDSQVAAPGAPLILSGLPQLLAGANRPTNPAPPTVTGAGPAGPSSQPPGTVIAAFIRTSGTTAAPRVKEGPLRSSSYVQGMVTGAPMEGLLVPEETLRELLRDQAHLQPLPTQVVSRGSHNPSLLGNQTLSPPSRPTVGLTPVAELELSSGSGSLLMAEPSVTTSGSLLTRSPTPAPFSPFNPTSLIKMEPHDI
ELF1, sequence (P32519 whole entry): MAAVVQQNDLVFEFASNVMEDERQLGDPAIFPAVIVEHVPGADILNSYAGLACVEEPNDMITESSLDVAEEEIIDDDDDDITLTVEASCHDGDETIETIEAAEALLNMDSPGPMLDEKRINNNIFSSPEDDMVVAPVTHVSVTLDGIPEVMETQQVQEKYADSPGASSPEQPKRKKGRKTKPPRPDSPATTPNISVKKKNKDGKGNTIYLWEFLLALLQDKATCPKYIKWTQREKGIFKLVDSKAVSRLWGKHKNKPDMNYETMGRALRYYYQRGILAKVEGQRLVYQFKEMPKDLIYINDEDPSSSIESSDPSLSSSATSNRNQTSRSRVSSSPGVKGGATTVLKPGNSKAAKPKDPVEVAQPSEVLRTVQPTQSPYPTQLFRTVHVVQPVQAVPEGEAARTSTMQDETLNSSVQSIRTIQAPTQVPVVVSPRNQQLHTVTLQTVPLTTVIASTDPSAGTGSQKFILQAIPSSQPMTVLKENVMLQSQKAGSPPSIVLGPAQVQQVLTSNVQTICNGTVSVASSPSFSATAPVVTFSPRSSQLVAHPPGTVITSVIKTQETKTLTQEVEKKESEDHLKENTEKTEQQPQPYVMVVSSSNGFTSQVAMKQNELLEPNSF
SPIB, sequence (Q01892 whole entry): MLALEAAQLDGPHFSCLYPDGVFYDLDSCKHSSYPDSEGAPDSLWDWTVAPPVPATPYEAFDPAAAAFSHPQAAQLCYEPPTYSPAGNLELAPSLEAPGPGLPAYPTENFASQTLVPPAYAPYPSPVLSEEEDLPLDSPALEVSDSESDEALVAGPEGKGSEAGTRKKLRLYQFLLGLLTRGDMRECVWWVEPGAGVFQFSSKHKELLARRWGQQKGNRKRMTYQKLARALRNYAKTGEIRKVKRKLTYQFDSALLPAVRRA

As for CTGTCC, the binding signal in assay [1] is 1.34 fold enrichment (6-mer frequency, TF over GST control); in assay [2] it was 1.22 fold enrichment (6-mer frequency, TF over GST control); in assay [3] it was 1.29 fold enrichment (6-mer frequency, TF over GST control); in [4], 1.28 fold enrichment (6-mer frequency, TF over GST control); in assay [5], 1.28 fold enrichment (6-mer frequency, TF over GST control); in [6] it was 1.36 fold enrichment (6-mer frequency, TF over GST control). Also, the binding signal is 1.25 fold enrichment (6-mer frequency, TF over GST control) in [7]; 1.27 fold enrichment (6-mer frequency, TF over GST control) in [8]; 1.1 fold enrichment (6-mer frequency, TF over GST control) in assay [9]; 1.19 fold enrichment (6-mer frequency, TF over GST control) in [10]; 1.41 fold enrichment (6-mer frequency, TF over GST control) in [11]; 1.13 fold enrichment (6-mer frequency, TF over GST control) in assay [12]. Moreover, the binding signal in assay [13] was 1.28 fold enrichment (6-mer frequency, TF over GST control); in assay [14], 1.24 fold enrichment (6-mer frequency, TF over GST control); in assay [15], 1.2 fold enrichment (6-mer frequency, TF over GST control); in assay [16], 1.17 fold enrichment (6-mer frequency, TF over GST control); in [17], 1.4 fold enrichment (6-mer frequency, TF over GST control).

For the sequence CAACTG, the binding signal in assay [1] is 1.18 fold enrichment (6-mer frequency, TF over GST control); in assay [2], 1.15 fold enrichment (6-mer frequency, TF over GST control); in [3], 1.15 fold enrichment (6-mer frequency, TF over GST control); in assay [4], 1.2 fold enrichment (6-mer frequency, TF over GST control); in assay [5], 1.27 fold enrichment (6-mer frequency, TF over GST control); in assay [6] it was 1.17 fold enrichment (6-mer frequency, TF over GST control). The binding signal in assay [7] is 1.05 fold enrichment (6-mer frequency, TF over GST control); in assay [8], 1.13 fold enrichment (6-mer frequency, TF over GST control); in [9] it was 1.09 fold enrichment (6-mer frequency, TF over GST control); in [10], 1.14 fold enrichment (6-mer frequency, TF over GST control); in assay [11] it was 1.11 fold enrichment (6-mer frequency, TF over GST control); in assay [12] it was 1.13 fold enrichment (6-mer frequency, TF over GST control). For the same sequence, the binding signal in assay [13] was 1.07 fold enrichment (6-mer frequency, TF over GST control); in assay [14], 1.21 fold enrichment (6-mer frequency, TF over GST control); in [15], 1.23 fold enrichment (6-mer frequency, TF over GST control); in assay [16], 1.26 fold enrichment (6-mer frequency, TF over GST control); in assay [17], 1.19 fold enrichment (6-mer frequency, TF over GST control).
